Most compounds without a hit are left out; they make up all but 3.8% or so of the library.
NTMT1 inh: Primary qHTS for Inhibitors of N-terminal methyltransferase 1 (NTMT1): MTaseGlo Assay. AID 1645870, 2021. 59,000 compounds, 2.5% hits. Potency, µM (top dose mostly 114 µM), for inactives: at the highest dose activity change, negative = inhibition, actives largely listed as inhibitors. NTMT1 MTase-Glo SAH luminescence, purified enzyme;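 also: potency is read from the fitted curve at half-maximal effect; plate controls were DMSO vehicle for no effect and no enzyme for full effect; nearly all actives have a fitted effect of over 65% in size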
Target sequence (Q9BV86 whole entry, looked up): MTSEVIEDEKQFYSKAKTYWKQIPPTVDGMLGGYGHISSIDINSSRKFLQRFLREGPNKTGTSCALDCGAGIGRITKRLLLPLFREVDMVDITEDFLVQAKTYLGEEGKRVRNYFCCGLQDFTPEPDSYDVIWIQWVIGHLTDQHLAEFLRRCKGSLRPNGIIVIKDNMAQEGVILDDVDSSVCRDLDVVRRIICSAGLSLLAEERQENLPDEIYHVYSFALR
OvCa metastasis: Primary qHTS assay for Inhibitors of ovarian cancer metastasis using an organotypic tumor microenvironment (TME) model. SKOV3ip1-GFP adhesion/invasion on 3D omental model, fluorescence. Potency, µM (titrated, usually from 45.8 µM), for inactives: at the top dose activity change, negative = inhibition, hits mostly inhibitors. 46,000 compounds, 0.1% hits. AID 1963576, 2024;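 also: potency is read from the fitted curve at half-maximal effect; plate controls were DMSO wells for no effect and tomatine positive control wells for full effect; nearly all actives have a fitted effect of over 65% in size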
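qHTS, 4-pt dose (0.36-46 umol/L); SKOV3ip1-GFP, 1,200 cells/well, no FBS; primary omental fibroblast/mesothelial co-culture 48 h pre-grown; 2 h RT + 16 h 37 C; PBS wash, 4% PFA; GFP count 488/509 nm.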
B2AR arrestin ag: qHTS assay of beta-arrestin-biased ligands of beta2-adrenergic receptor: NCGC Sytravon Library Screen. Beta-2 adrenergic receptor (Homo sapiens), P07550. Potency, µM (top dose mostly 46.1 µM), hits mostly activators. 44,000 tested, under 10 active. HTLA Tango cells, beta-arrestin recruitment, luciferase luminescence, 18 h;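 also: potency is read from the fitted curve at half-maximal effect; 0% = DMSO and full agonism = EC100 isoproterenol or metaproterenol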
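Tango cells expressing recombinant beta2-AR and beta-arrestin were treated with compounds (up to 46 microM titration) in DMEM with 1% FBS for 18 hr at 37 degrees C. Beta-arrestin recruitment drove tTA-dependent luciferase, read by luminescence; curves were fitted and classed.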
GALK inhibitor: qHTS Assay for Inhibitors of Human Galactokinase (GALK): NCGC Sytravon Library Screen | Potency, µM (doses to about 57.5 µM), inactives show at the top dose activity, negative = inhibition, actives largely listed as inhibitors | P51570 | 44,000 tested, under 10 active | recombinant GALK, Kinase-Glo ATP luminescence, 1 h;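 also: plate controls were full GALK reaction for no effect and reaction lacking GALK for full effect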
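Human GALK (5 nM) was incubated with 35 uM ATP and 100 uM galactose in 20 mM HEPES pH 8.0 with MgCl2, NaCl, DTT and BSA for 1 h at room temperature. Remaining ATP was measured by Kinase-Glo Plus luminescence.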
TSG101-PTAP inh: qHTS Validation Assay for Inhibitors of HIV-1 Budding by Blocking the Interaction of PTAP/TSG101: Sytravon Library Screen. Tumor susceptibility gene 101 protein (Homo sapiens), Q99816. Fluorescence polarization, FITC-PTAP peptide/Tsg101, 20 min. Potency, µM (highest dose often 115 µM), actives largely listed as inhibitors. 44,000 tested, under 10 active. AID 1347069, 2019; also: potency is read from the fitted curve at half-maximal effect; 0% is about no effect
Target sequence (Q99816 whole entry, looked up): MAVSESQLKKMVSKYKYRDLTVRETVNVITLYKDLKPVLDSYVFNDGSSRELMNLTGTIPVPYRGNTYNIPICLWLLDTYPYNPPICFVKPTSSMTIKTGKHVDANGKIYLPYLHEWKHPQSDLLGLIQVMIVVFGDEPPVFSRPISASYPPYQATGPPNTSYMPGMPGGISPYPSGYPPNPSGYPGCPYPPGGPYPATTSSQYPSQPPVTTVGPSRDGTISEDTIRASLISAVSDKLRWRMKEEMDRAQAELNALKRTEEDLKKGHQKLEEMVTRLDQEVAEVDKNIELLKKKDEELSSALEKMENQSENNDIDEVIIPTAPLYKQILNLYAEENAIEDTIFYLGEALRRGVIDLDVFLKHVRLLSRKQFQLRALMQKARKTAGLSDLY
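Read-out is FITC fluorescence polarization. Compounds were added to Tsg101 binding domain (10 uM final), then FITC-PTAP peptide (50 nM final), 20 min at r.t. Total S+P intensity flags fluorescent compounds.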
GPR32 ag: qHTS for Agonists of Human Resolvin D1 Receptor DRV1; activation, % at 76.9 µM; 48,000 compounds, 2.5% hits; CHO-K1 GPR32 beta-arrestin PathHunter luminescence, 90 min; zero percent set by DMSO-only wells;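 active = activation of at least 60% and not above a set upper limit, about 1 call in 100 departs from these limits; inconclusive = activation of 40% to 60%, or above that upper limit; inactive = activation under 40%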; also: 0% is about no effect
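Agonism was scored by beta-Gal fragment complementation (chemiluminescent read, 1 h detection at ambient temperature) reporting beta-arrestin binding to GPR32 in engineered CHO-K1 cells. Compound treatment lasted 90 min at 37 C, normalized to a DMSO basal control.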
The depositor's hits bear a star; i = inactive; u = inconclusive; x = no result shown; ! = a repeat was not active; [ ] = dose if it differs, or a comment. Unless noted, calls follow the shape of the dose curve; as a rule, active = well fitted curve in the direction sought with a large enough effect; inconclusive = small, poorly fitted or top-dose-only effect, or another doubt; inactive = no such curve, though single readings can be large; an effect the other way counts as inactive or inconclusive.

SMILES	NTMT1 inh	OvCa metastasis	B2AR arrestin ag	GALK inhibitor	TSG101-PTAP inh	GPR32 ag
CCOc1cc(CNC(=O)c2cc(-c3ccc(Cl)s3)nc3ccccc23)ccc1OC	-6%	-7%	i	2%	i	-5
CN1CCC(Nc2ncc3ncnc(Nc4ccc(F)c(Cl)c4)c3n2)CC1	45µM*	x	x	x	x	24
CC1CC(=O)C2=C(C1)C1OC1C1(O)C2C(=O)c2cccc(O)c2C1O (stereo unspecified)	3%[29.8 µM]	x	x	x	x	x
COc1cc2c(Nc3ccc(NC(=O)c4ccccc4)cc3)ncnc2cc1OCCCN1CCOCC1	-9%	-5%	x	x	x	x
CCN(CCCNC(=O)c1cc2c(=O)n(C)c3ccccc3c2s1)Cc1ccccc1	u	i	i	0%	i	5
COc1ccc(N2CCN(C(=O)C3CCN(Cc4nc(-c5ccc(Cl)cc5)oc4C)CC3)CC2)cc1	89µM*	25%	i	-17%	i	-13
Cc1ccc(OCC(=O)Nc2cc(-c3cccc(C)c3)nn2-c2ccccc2)cc1	-4%	-15%	i	1%	i	-20
CC(O)(C#Cc1ccc2c(c1)N(c1nc(N)ncc1Cl)CC2)c1nccs1 (stereo unspecified)	35µM*	16%	x	x	x	x
CCc1nnc(NC(=O)c2nc(S(=O)(=O)Cc3cccc(C)c3)ncc2Cl)s1	-2%	13µM*	i	2%	i	1
O=C(CN1C(=O)C2(SCC(=O)N2c2ccccc2)c2ccccc21)NCc1ccccc1 (stereo unspecified)	89µM*	1%	i	-1%	i	-2
O=C(CCCCCn1c(=O)c2sccc2n(Cc2ccccc2Cl)c1=O)NCc1ccc2c(c1)OCO2	29%	-5%	i	-4%	i	-29
Cc1ccc(Cl)cc1-n1ncc2c(N3CCC(C)CC3)ncnc21	7%	11%	i	2%	i	62*
Nc1c(C(=O)NCc2ccc3c(c2)OCO3)nnn1CC(=O)Nc1ccc(Br)cc1	20%	1%	i	0%	i	61*
CCOc1ccccc1CNC(=O)C1CCN(C(=O)N2CCOc3ccc(Cl)cc32)CC1	-4%	i	i	-3%	i	-3
Cc1ccc(CSc2nc3ccc(NC(=O)COc4ccc(F)cc4)cc3s2)cc1	1%	4%	i	1%	i	88*
CCN1CCC(N(Cc2ccc3c(c2)OCO3)C(=O)Nc2cccc(C)c2C)CC1	0%	12%	i	-3%	i	-7
NS(=O)(=O)c1ccc(NC(=O)CN2C(=O)COc3ccc(Cl)cc32)cc1	u	19%	i	4%	i	93*
COc1ccc(C)cc1NC(=O)NCc1cccn1Cc1ccccc1	89µM*	-15%	i	-1%	i	-16
Cc1ccc(-n2ncc3c(NCCO)ncnc32)cc1Cl	35µM*	0%	i	3%	i	48
Cc1ccc(S(=O)(=O)c2cnc(SCC(=O)Nc3ccccc3C(F)(F)F)[nH]c2=O)cc1C	89µM*	i	i	4%	i	-2
Cc1ccc(C)c(Cn2c(=O)n(CCCCC(=O)NCc3ccccc3Cl)c(=O)c3ccccc32)c1	79µM*	i	i	7%	i	-9
Cc1ccc(NC(=O)CN2C(=O)CCc3cc(S(=O)(=O)N4CCOCC4)ccc32)cc1N(C)C	-5%	i	i	0%	i	4
O=C(Cn1c(=O)nc(-c2ccccc2)c2cc(Cl)ccc21)NCCCc1ccccc1	u	-16%	i	-14%	i	94*
CC(C)CC1Nc2ccc(C(=O)NCCCOC(C)C)cc2NC1=O (stereo unspecified)	-10%	-10%	i	2%	i	-11
COc1ccccc1N1CCN(CC(O)COc2ccc(Cl)c(C)c2)CC1 (stereo unspecified)	-21%	i	i	0%	i	118*
SMILES	NTMT1 inh	OvCa metastasis	B2AR arrestin ag	GALK inhibitor	TSG101-PTAP inh	GPR32 ag
COC(=O)c1ccc(NC(=O)CN2C(=O)c3cccc4cccc2c34)cc1	22%	12%	i	0%	i	5
COc1ccc(Cn2ccc3nc(C)c(C(=O)NCc4ccc(F)cc4)cc3c2=O)cc1	-2%	u	i	-2%	i	63*
COc1cc(NC(=O)N2CCN(c3cc(-c4noc(C)n4)ccc3C)CC2)cc(OC)c1OC	4%	i	i	0%	i	9
Cc1cc(=O)n(Cc2ccc(Br)cc2F)c2c1c(C)nn2-c1ccccc1	-3%	i	i	-2%	i	-21
COc1ccc(N2CCN(CC(O)COc3ccc(C(C)(C)C)cc3)CC2)cc1 (stereo unspecified)	5%	-8%	i	-1%	i	10
CCCOc1ccccc1C(=O)N1CCC(c2nc3ccccc3s2)CC1	-15%	-2%	i	0%	i	104*
COC(=O)c1c(NC(=O)CCCOc2ccc(C)cc2)sc2c1CCCC2	-6%	2%	i	-1%	i	8
COc1ccc(NC(=O)c2c(NCc3cccs3)sc3c2CCCC3)cc1	u	-10%	i	1%	i	1
CC(C)c1onc(-c2c(Cl)cccc2Cl)c1COc1ccc(/C=C/c2cccc(C(=O)O)c2)c(Cl)c1	32µM*	x	x	x	x	x
Oc1ccc(/C=C/c2cc(O)cc(O)c2)cc1	45µM*!	x	x	x	x	-1
COc1cc2c(Oc3ccc4[nH]c(C)cc4c3F)ncnc2cc1OCCCN1CCCC1	45µM*!	8%	x	x	x	x
COc1ccc(-c2noc(CSc3nc4ccccc4[nH]3)n2)cc1OC	-4%	i	i	-2%	i	67*
COc1cc2nc(SCC(=O)Nc3c(C)cc(C)cc3C)n3nc(CCn4c(C)nc5ccccc54)nc3c2cc1OC	4%	-5%	i	1%	i	83*

Screens as filed in PubChem BioAssay.
